Screen size: about 2,400 compounds; about 1,800 (75%) were called active. The set was probably picked from earlier hits. A selection follows. Values without a mark were called inactive.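 Rule for the calls: active = inhibition above the primary screen limit, the mean inhibition of all tested compounds plus 3 SD (cut at about 25% in these data); inactive = the rest.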
system: tRNA 2'-phosphotransferase TPT1 [Candida albicans SC5314]; test: tRNA 2'-phosphotransferase enzyme inhibition – biochemical, fluorescence polarization, triplicate, confirmation (AID 2149); conditions: recombinant caTPT1, fluorescence polarization, RNase T1 coupled; at 5 µM; active compounds read high

SMILES	inhibition
COc1ccccc1N=Nc1c(O)[nH]c(=S)[nH]c1=O	64.9% (active)
O=C1CC(=O)N(Cc2ccccc2)C(=O)N1CCCCCCN1C(=O)CC(=O)N(Cc2ccccc2)C1=O	25.7% (active)
CC/C(=N\NC(=O)c1ccccc1O)c1c(O)n(Cc2ccccc2)c(=O)[nH]c1=O	21.9%
CCN1C(=O)C(=Cc2c(C)n(CC(=O)NCC3CCCO3)c3ccccc23)C(=O)N(CC)C1=S (centres undefined)	18.6%
O=C1NC(=O)N(Cc2ccco2)C(=O)/C1=C\c1cccn1CCOc1ccccc1	6.57%
COc1ccc(N2C(=O)/C(=C/c3ccco3)C(=O)NC2=S)cc1	27.9% (active)
CC(C)n1c(=O)c(C=Nc2ccc(Br)cc2)c(O)n(Cc2ccco2)c1=O	17.1%
CCCCC(=O)N/N=C/c1c(O)n(CC)c(=S)n(CC)c1=O	98.8% (active)
O=C1NC(=O)N(Cc2ccco2)C(=O)/C1=C\c1ccc(-c2ccc(F)cc2)o1	11.4%

Reference: PubChem BioAssay AID2149 (The Scripps Research Institute Molecular Screening Center, 2009)
